# Assay results published in PubChem BioAssay (NCATS).
# Records with an inconclusive call do not appear. A number with no mark means an inactive call. Active and inactive are the calls of the source. Calls follow the shape of the dose curve; as a rule, active = well fitted curve in the direction sought with a large enough effect; inconclusive = small, poorly fitted or top-dose-only effect, or another doubt; inactive = no such curve, though single readings can be large; an effect the other way counts as inactive or inconclusive.
# Experiment: qHTS of pediatric cancer cell lines to identify multiple opportunities for drug repurposing: Primary screen for Rh18 cells (AID 1347102); also: nearly all actives have a fitted effect of over 65% in size; as to activity change, negative = cytotoxic: % is scaled to controls: 0 for no effect and ±100 for the full control effect
# Settings: Rh18 rhabdomyosarcoma viability, CellTiter-Glo luminescence, 48 h; series mostly up to 46 µM; activity change, negative = cytotoxic: at the top concentration
# Summary of the method: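 Cells (500-1,000/well) in growth media were settled 5 h at 37 degrees C, then given compounds for 48 h. Viability was read as CellTiter-Glo luminescence. Primary runs used MIPE at 11 points (0.78 nM-46 µM) and NPC at 8 points (0.59 nM-46 µM); follow-ups used 11 points.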
# Potency is read from the fitted curve at half-maximal effect.
SMILES,"activity change, negative = cytotoxic [%]",Potency
NC(=O)c1ncn([C@@H]2O[C@H](CO)[C@@H](O)[C@H]2O)n1,2.97,
Cc1ccc2nc(N)[nH]c(=O)c2c1Sc1ccncc1,-4.11,
COC(=O)C1=C(C)NC(C)=C(C(=O)OC)C1c1ccccc1[N+](=O)[O-],-6.42,
CCN(CC)CCOC(=O)C1(C2CCCCC2)CCCCC1,3.25,
C[C@]12CC[C@@H]3c4ccc(O)cc4CC[C@H]3[C@@H]1CCC2=O,2.23,
Cc1cc(C(C#N)c2ccc(Cl)cc2)c(Cl)cc1NC(=O)c1cc(I)cc(I)c1O (stereo not drawn),-6.17,
Nc1ncnc2c1ncn2[C@@H]1O[C@H](CO)[C@@H](O)[C@H]1O,-8.99,
CCCCOC(=O)c1ccc(O)cc1,-10.8,
CC1=C(C/C=C(\C)CCC[C@H](C)CCC[C@H](C)CCCC(C)C)C(=O)c2ccccc2C1=O,13.3,
CCCCN1CCCC[C@H]1C(=O)Nc1c(C)cccc1C,-19,
CC(C(O)c1ccc(O)cc1)N1CCC(Cc2ccccc2)CC1 (stereo not drawn),-9.5,
CCCCN(CCCC)CC(O)c1cc(Cl)cc2c1-c1ccc(Cl)cc1/C2=C/c1ccc(Cl)cc1 (stereo not drawn),,21.1 µM (active)
CCCCOc1cc(C(=O)OCCN(CC)CC)ccc1N,-1.37,
CN(C)CCN(Cc1ccccc1)c1ccccn1,-8.19,
CC(=O)O[C@@]12CO[C@@H]1C[C@H](O)[C@@]1(C)C(=O)[C@H](O)C3=C(C)[C@@H](OC(=O)[C@H](O)[C@@H](NC(=O)OC(C)(C)C)c4ccccc4)C[C@@](O)([C@@H](OC(=O)c4ccccc4)[C@H]21)C3(C)C,-33.4,
c1ccc2c(CC3=NCCN3)cccc2c1,0.992,
CC(=O)c1ccc2c(c1)N(CCCN(C)C)c1ccccc1S2,-19,
O=C(CCCN1CCN(c2ccccn2)CC1)c1ccc(F)cc1,-7.31,
CCN(CC)CCSC(=O)C(c1ccccc1)c1ccccc1,-19.4,

# Experiment: qHTS of pediatric cancer cell lines to identify multiple opportunities for drug repurposing: Primary screen for OHS-50 cells (AID 1347103); also: nearly all actives have a fitted effect of over 40% in size;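 as to activity change, negative = cytotoxic: plate controls were DMSO neutral control for no effect and bortezomib positive control for full effect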
# Settings: OHS-50 osteosarcoma viability, CellTiter-Glo luminescence, 48 h; series mostly up to 57.3 µM; activity change, negative = cytotoxic: at the top concentration
# Summary of the method: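 Cells (500-1,000/well) rested 5 h, then received compounds for 48 h; metabolically active cells were measured by CellTiter-Glo luminescence. Final concentrations spanned up to 46 µM (MIPE, 11-point) or 0.59 nM-46 µM (NPC, 8-point) in primary screens, 11-point in follow-ups.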
SMILES,Potency,"activity change, negative = cytotoxic [%]"
COc1ccc2cc1Oc1ccc(cc1)C[C@H]1c3c(cc4c(c3Oc3cc5c(cc3OC)CCN(C)[C@@H]5C2)OCO4)CCN1C,15.5 µM (active),
CNCCC(Oc1ccc(C(F)(F)F)cc1)c1ccccc1 (stereo not drawn),27.6 µM (active),
CCN(CC)CCCC(C)Nc1c2ccc(Cl)cc2nc2ccc(OC)cc12 (stereo not drawn),17.4 µM (active),
CN(C)CCCN1c2ccccc2CCc2ccccc21,27.6 µM (active),
OCc1cc(C(O)CNCCCCCCOCCCCc2ccccc2)ccc1O (stereo not drawn),19.5 µM (active),
CN(C)CCCN1c2ccccc2Sc2ccc(Cl)cc21,27.6 µM (active),
O=C(O)COc1nn(Cc2ccccc2)c2ccccc12,,-3.29
Cc1cc(C(C#N)c2ccc(Cl)cc2)c(Cl)cc1NC(=O)c1cc(I)cc(I)c1O (stereo not drawn),30.9 µM (active),
CNCCCC1c2ccccc2C=Cc2ccccc21,21.9 µM (active),
CC(C)c1c(C(=O)Nc2ccccc2)c(-c2ccccc2)c(-c2ccc(F)cc2)n1CC[C@@H](O)C[C@@H](O)CC(=O)O,15.5 µM (active),
CC(O)COc1ccccc1 (stereo not drawn),,7.95
CN1CCN(C2Cc3ccccc3Sc3ccc(Cl)cc32)CC1 (stereo not drawn),27.6 µM (active),
CSc1ccc2c(c1)C(N1CCN(C)CC1)Cc1ccccc1S2 (stereo not drawn),27.6 µM (active),
OCCN1CCN(CCCN2c3ccccc3Sc3ccc(Cl)cc32)CC1,24.6 µM (active),
CNCC(O)c1ccc(O)c(O)c1 (stereo not drawn),,-3.21
CCN(CC)CCNC(=O)c1c(C)[nH]c(/C=C2\C(=O)Nc3ccc(F)cc32)c1C,1.23 µM (active),
CC(=O)O[C@@]12CO[C@@H]1C[C@H](O)[C@@]1(C)C(=O)[C@H](O)C3=C(C)[C@@H](OC(=O)[C@H](O)[C@@H](NC(=O)OC(C)(C)C)c4ccccc4)C[C@@](O)([C@@H](OC(=O)c4ccccc4)[C@H]21)C3(C)C,0.0031 µM (active),
CC(CN(C)C)CN1c2ccccc2CCc2ccccc21 (stereo not drawn),17.4 µM (active),
Cc1c(O)cccc1C(=O)N[C@@H](CSc1ccccc1)[C@H](O)CN1C[C@H]2CCCC[C@H]2C[C@H]1C(=O)NC(C)(C)C,24.6 µM (active),
